From PubChem BioAssay
Results with a measured potency or affinity are listed apart. A number with no mark means an inactive call.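 The calls were made as follows, unless noted: active = a dose-response fit showing signal loss, with half-maximal concentration no higher than twice the top tested dose; inconclusive = flat fit between 30% and 70% signal loss, or poor fit; inactive = the rest.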

test: C. neoformans lysis by adenylate kinase leakage – AK release luminescence, cherry-picks, dose response (AID 687000;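 active = fitted dose curve reaches 40% lysis signal rise at or below the highest valid concentration tested for that sample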;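 also: luminescent detection of adenylate kinase leaking from lysed yeast; 0% = median neutral control signal and 100% = double that signal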); conditions: 4 h, 100% = twice the neutral-control signal; series mostly up to 15 µM; lysis activity: at the top concentration

Compound | lysis activity
CO[C@@H]1CN(C)C(=O)c2ccc(NC(=O)C3CC3)cc2OC[C@H](C)N(C(=O)c2ccncc2)C[C@H]1C | -2.16%
CCCC#Cc1cnc2c(c1)C(=O)N([C@@H](C)CO)C[C@H](C)[C@H](CN(C)C(=O)Nc1cccc(F)c1)O2 | 8.74%
Cc1cccc(C)c1NC(=O)CNC(=O)C1CCCC1 | -5.26%
COc1ccc(NC(=O)N(C)C[C@H]2OCCCC[C@@H](C)Oc3ccc(NC(=O)c4ccccc4)cc3C(=O)N([C@@H](C)CO)C[C@H]2C)cc1 | 8.45%
CC1(C(=O)Nc2ccc3ccccc3c2)CCC(=O)N1C1CC1 (stereo not drawn) | -17.6%
CO[C@H]1CN(C)C(=O)c2cc(NC(=O)C3CCOCC3)ccc2OC[C@@H](C)NC[C@H]1C | -5.76%
CN1[C@H](C(=O)N2CCc3ccccc3C2)[C@@H](CO)[C@@H]2Cn3c(ccc(-c4cccnc4)c3=O)[C@@H]21 | 11.6%
C/C=C/c1ccc([C@@H]2[C@@H](CNC(=O)C3CC3)N(C(=O)CC)[C@H]2CO)cc1 | -10%
C[C@@H]1CN([C@@H](C)CO)C(=O)CCCn2nncc2CO[C@H]1CN(C)Cc1cccc(C(F)(F)F)c1 | 6.63%
O=C(C[C@@H]1CC[C@@H]2[C@H](COC[C@H](O)CN2Cc2cccc(C(F)(F)F)c2)O1)NCc1ccccc1 | -5.87%
CCC(=O)N[C@H]1C=C[C@@H](CC(=O)OC)O[C@@H]1CO | 8.59%
C[C@H]1CN([C@@H](C)CO)C(=O)c2cccc(NS(C)(=O)=O)c2O[C@H]1CN(C)C(=O)Nc1ccc2c(c1)OCO2 | 23.6% [at 16 µM]
C[C@H]1CN([C@@H](C)CO)C(=O)Cc2cc(NC(=O)Nc3cccc4ccccc34)ccc2O[C@H]1CN(C)S(=O)(=O)c1cccs1 | 22.7% [at 16 µM]
C[C@@H]1CN([C@H](C)CO)C(=O)CCCn2cc(nn2)CO[C@@H]1CN(C)C(=O)CCCN(C)C | 20.6% [at 16 µM]
C[C@H]1CN([C@@H](C)CO)C(=O)Cc2cc(NS(=O)(=O)c3ccc(F)cc3)ccc2O[C@H]1CN(C)S(=O)(=O)c1ccc(F)cc1 | -12.4%
CCC(=O)N1[C@@H]2Cn3c(cccc3=O)[C@H]1[C@@H](C(=O)NCc1ccccc1)[C@@H]2CO | 11.4%
CCNC(=O)C[C@@H]1CC[C@H]2[C@@H](COC[C@@H](O)CN2S(=O)(=O)c2ccccc2F)O1 | -15.3%
CNC[C@H]1OCCCC[C@H](C)Oc2ccc(NC(=O)CCCN(C)C)cc2C(=O)N([C@H](C)CO)C[C@@H]1C | 1.51%
COc1cccc(S(=O)(=O)N(C)C[C@@H]2Oc3ncc(-c4cccc(F)c4)cc3C(=O)N([C@H](C)CO)C[C@@H]2C)c1 | -10.6%
C[C@H](CO)N1C[C@H](C)[C@H](CN(C)Cc2cccnc2)Oc2ncc(C#CC3(O)CCCC3)cc2C1=O | -12.7%
COC(=O)N(C)C[C@H]1OCc2cn(nn2)CCCC(=O)N([C@H](C)CO)C[C@@H]1C | 2.13%
C[C@@H]1CN([C@H](C)CO)C(=O)c2cc(NS(=O)(=O)c3ccccc3)ccc2O[C@H]1CN(C)C(=O)NC1CCCCC1 | -9.16%
COc1ccc(CNC(=O)COc2ccc(OC)cc2)cc1 | 1.44%
CC(=O)NNC(=O)CSc1nnc(-c2ccccc2)c(-c2ccccc2)n1 | -15%
CCCN(C)C[C@H]1OCCCC[C@@H](C)Oc2ccc(NC(=O)NC(C)C)cc2C(=O)N([C@@H](C)CO)C[C@H]1C | -3.64%
CCOC(=O)CNC(=O)CSc1ncnc2c1cnn2-c1ccc(OC)cc1 | 4.48%
C[C@H]1CN([C@@H](C)CO)C(=O)CCCn2nncc2CO[C@@H]1CN(C)Cc1cccc(C(F)(F)F)c1 | -12%
CCC(=O)N1C[C@H](O)COC[C@@H]2O[C@@H](CC(=O)NCc3ccccc3Cl)CC[C@H]21 | 1.45%

test: viability loss in HepG2 hepatoma cells – cell-based, cherry-picks, set 2, cytotoxicity control, dose response (AID 687002); conditions: ATP luminescence (CellTiter-Glo), 48 h; series mostly up to 26 µM; activity change, negative = cytotoxicity: at the top concentration

Compound | activity change, negative = cytotoxicity
O=C(Nc1ccc(F)cc1)N1C[C@@H]2[C@H](c3ccccc31)[C@H](CO)N2Cc1cocn1 | 5.14%
C[C@@H]1CN([C@H](C)CO)C(=O)c2cc(NS(=O)(=O)c3ccc(Cl)cc3)ccc2O[C@H]1CN(C)S(=O)(=O)c1ccc(F)cc1 | 6.97%
COc1ccccc1-c1cnc2c(c1)C(=O)N([C@H](C)CO)C[C@@H](C)[C@H](CN(C)Cc1cncnc1)O2 | 3.03%
CNC[C@H]1Oc2c(NS(=O)(=O)c3cccs3)cccc2C(=O)N([C@H](C)CO)C[C@@H]1C | -0.014%
Cc1noc(C)c1S(=O)(=O)N(C)C[C@@H]1Oc2c(NC(=O)c3cnccn3)cccc2C(=O)N([C@@H](C)CO)C[C@@H]1C | -6.45%
CN1C(=O)c2cc(NS(C)(=O)=O)ccc2OC[C@@H]2O[C@@H](CC(=O)O)CC[C@@H]21 | -2.11% [at 23.5 µM]
CNC(=O)C[C@H]1CC[C@H]2[C@H](COc3ccc(NC(=O)c4cc(C)on4)cc3C(=O)N2C)O1 | 0.86% [at 23.5 µM]
C[C@@H]1CCCCO[C@@H](CN(C)S(=O)(=O)c2ccc(F)cc2)[C@@H](C)CN([C@@H](C)CO)C(=O)c2cc(NS(=O)(=O)c3ccc(F)cc3)ccc2O1 | 34.8%
COc1cccc(C2CC(c3cccs3)=NN2C(=O)c2ccco2)c1O (stereo not drawn) | 5.23%
COCCNC(=O)C[C@@H]1CC[C@@H]2[C@H](COC[C@@H](O)CN2S(=O)(=O)c2ccccc2C)O1 | 3.41%
O=C(C[C@H]1C[C@@H]2c3cc(NC(=O)CC4CC4)ccc3O[C@@H]2[C@@H](CO)O1)NCc1cccc(F)c1 | 2.21%
O=C(C[C@@H]1C[C@@H]2c3cc(NC(=O)Nc4ccc(F)cc4)ccc3O[C@@H]2[C@@H](CO)O1)NCC1CC1 | 7.64% [at 23.5 µM]
CO[C@@H]1CN(C)C(=O)c2ccc(NC(=O)C3CC3)cc2OC[C@H](C)N(C(=O)c2ccncc2)C[C@H]1C | -10.6%
CCCC#Cc1cnc2c(c1)C(=O)N([C@@H](C)CO)C[C@H](C)[C@H](CN(C)C(=O)Nc1cccc(F)c1)O2 | -5.01%
Cc1cccc(C)c1NC(=O)CNC(=O)C1CCCC1 | -14.7%
COc1ccc(NC(=O)N(C)C[C@H]2OCCCC[C@@H](C)Oc3ccc(NC(=O)c4ccccc4)cc3C(=O)N([C@@H](C)CO)C[C@H]2C)cc1 | -2.44%
CC1(C(=O)Nc2ccc3ccccc3c2)CCC(=O)N1C1CC1 (stereo not drawn) | 0.951%
CO[C@H]1CN(C)C(=O)c2cc(NC(=O)C3CCOCC3)ccc2OC[C@@H](C)NC[C@H]1C | 10.5% [at 23.5 µM]
CN1[C@H](C(=O)N2CCc3ccccc3C2)[C@@H](CO)[C@@H]2Cn3c(ccc(-c4cccnc4)c3=O)[C@@H]21 | 12.8%
C/C=C/c1ccc([C@@H]2[C@@H](CNC(=O)C3CC3)N(C(=O)CC)[C@H]2CO)cc1 | -4.78%

Compound | activity change, negative = cytotoxicity
C[C@@H]1CN([C@@H](C)CO)C(=O)CCCn2nncc2CO[C@H]1CN(C)Cc1cccc(C(F)(F)F)c1 | 11.7%
O=C(C[C@@H]1CC[C@@H]2[C@H](COC[C@H](O)CN2Cc2cccc(C(F)(F)F)c2)O1)NCc1ccccc1 | 11.6%
CCC(=O)N[C@H]1C=C[C@@H](CC(=O)OC)O[C@@H]1CO | 0.886%
C[C@H]1CN([C@@H](C)CO)C(=O)c2cccc(NS(C)(=O)=O)c2O[C@H]1CN(C)C(=O)Nc1ccc2c(c1)OCO2 | -1.49%
C[C@H]1CN([C@@H](C)CO)C(=O)Cc2cc(NC(=O)Nc3cccc4ccccc34)ccc2O[C@H]1CN(C)S(=O)(=O)c1cccs1 | -3.45%
C[C@@H]1CN([C@H](C)CO)C(=O)CCCn2cc(nn2)CO[C@@H]1CN(C)C(=O)CCCN(C)C | 1.03%
C[C@H]1CN([C@@H](C)CO)C(=O)Cc2cc(NS(=O)(=O)c3ccc(F)cc3)ccc2O[C@H]1CN(C)S(=O)(=O)c1ccc(F)cc1 | 17.4%
CCC(=O)N1[C@@H]2Cn3c(cccc3=O)[C@H]1[C@@H](C(=O)NCc1ccccc1)[C@@H]2CO | 4.43% [at 23.5 µM]
CCNC(=O)C[C@@H]1CC[C@H]2[C@@H](COC[C@@H](O)CN2S(=O)(=O)c2ccccc2F)O1 | 3.44%
CNC[C@H]1OCCCC[C@H](C)Oc2ccc(NC(=O)CCCN(C)C)cc2C(=O)N([C@H](C)CO)C[C@@H]1C | 1.56%
COc1cccc(S(=O)(=O)N(C)C[C@@H]2Oc3ncc(-c4cccc(F)c4)cc3C(=O)N([C@H](C)CO)C[C@@H]2C)c1 | 4.85%
C[C@H](CO)N1C[C@H](C)[C@H](CN(C)Cc2cccnc2)Oc2ncc(C#CC3(O)CCCC3)cc2C1=O | 2.83%
COC(=O)N(C)C[C@H]1OCc2cn(nn2)CCCC(=O)N([C@H](C)CO)C[C@@H]1C | -2.6%
C[C@@H]1CN([C@H](C)CO)C(=O)c2cc(NS(=O)(=O)c3ccccc3)ccc2O[C@H]1CN(C)C(=O)NC1CCCCC1 | -0.013% [at 23.5 µM]
COc1ccc(CNC(=O)COc2ccc(OC)cc2)cc1 | 0.077%
CC(=O)NNC(=O)CSc1nnc(-c2ccccc2)c(-c2ccccc2)n1 | -4.78%
CCCN(C)C[C@H]1OCCCC[C@@H](C)Oc2ccc(NC(=O)NC(C)C)cc2C(=O)N([C@@H](C)CO)C[C@H]1C | 5.34%
CCOC(=O)CNC(=O)CSc1ncnc2c1cnn2-c1ccc(OC)cc1 | -5.08%
C[C@H]1CN([C@@H](C)CO)C(=O)CCCn2nncc2CO[C@@H]1CN(C)Cc1cccc(C(F)(F)F)c1 | -9.78%
CCC(=O)N1C[C@H](O)COC[C@@H]2O[C@@H](CC(=O)NCc3ccccc3Cl)CC[C@H]21 | 5.25%
